Screens from PubChem BioAssay.
MCF10A rerep = inducers of DNA re-replication in MCF 10A breast cells; MCF 10A DNA re-replication, Hoechst nuclear intensity, 48 h; Potency, µM (highest dose often 46.1 µM), usual class: activators; hit rate 2.9% among 350,000; AID 624296; also: nearly all actives have a fitted effect of over 50% in size
SW480 rerep = inducers of DNA re-replication in SW480 colon cancer cells | hit rate 1.8% among 340,000 | Potency, µM (highest dose often 46.1 µM), actives largely listed as activators | SW480 DNA re-replication, Hoechst DNA content imaging, 48 h; also: nearly all actives have a fitted effect of over 55% in size
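Hoechst fluorescence of nuclei (405 nm excitation, 500-530 nm emission) measured by plate-scanning imager after 48 hr compound exposure at 37 C; re-replication scored as increased number of nuclei with elevated intensity.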
BCR signal inh = chronic active BCR signaling inhibition | ABC-DLBCL IkBa-CBG/CBR reporter, luminescence ratio, 4 h | Potency, µM (titrated, usually from 46.1 µM), usual class: inhibitors | hit rate 0.05% among 340,000; active = well fitted inhibition curve with a large enough effect in the signal ratio, with a control signal flat, not every such curve was filed as active; inconclusive = small, poorly fitted or top-dose-only effect, or effect the other way, or a change in a side signal; the % refers to the signal ratio
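Compounds up to 46 uM were incubated four hours with TMD8 cells whose green CBG68 luciferase is fused to IkappaBalpha; red CBR luminescence normalised the signal, and concentration-effect curves were fitted to fusion, red and ratio data.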
DT40 TDP1 no CPT = qHTS for Inhibitors of human tyrosyl-DNA phosphodiesterase 1 (TDP1): qHTS in cells in absence of CPT. DT40 Tdp1-/- hTDP1 cells, no CPT, ATP luminescence, 48 h. Potency, µM (titrated, usually from 46.2 µM), hits mostly inhibitors. hit rate 15% among 420,000. AID 686978, 2013; also: nearly all actives have a fitted effect of over 55% in size
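Chicken DT40 Tdp1-/- cells complemented with human TDP1, screened without camptothecin (DMSO vehicle only), 400 cells/well. Compounds pin-transferred, cells incubated at 37 °C for at least 48 hr. Growth read as ATP-dependent luminescence (CellTiter-Glo, 30 min at RT).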
TDP1 cell CPT = growth inhibition of DT40 Tdp1-/-;hTDP1 cells with camptothecin (screen for TDP1 inhibitors); chicken DT40 Tdp1-/-;hTDP1 cells + 20 nM CPT, ATP luminescence, 48 h; Potency, µM (titrated, usually from 46.2 µM), actives largely listed as inhibitors; hit rate 12% among 420,000; also: nearly all actives have a fitted effect of over 55% in size
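Cell growth measured by CellTiter-Glo luminescence after a minimum 48 h, 37 C compound exposure with 20 nM CPT in Tdp1-knockout DT40 cells stably expressing hTDP1, seeded 400/well; qHTS titration format.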
IL-1B inflam inh = inflammasome signaling inhibition, IL-1 beta readout | THP-1 LPS/ATP IL-1B secretion, AlphaLISA, 16 h; active compounds read low | activity change, % at 57.5 µM | hit rate 4.7% among 360,000; in the data active = activity change below about -50%; inconclusive = mostly about -30% to -49%
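Secreted IL-1B measured by AlphaLISA bead assay after 16 h compound exposure of THP-1 cells; compounds (final up to 57.5 uM) added 1 h before LPS (250 ng/mL) and ATP (1.25 mM) stimulation; lower signal means less secretion.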
Of the large screens only hits and unclear results are named; the others gave an inactive call. Most compounds without a hit are left out; they make up all but 19% or so of the library. Unless noted, calls follow the shape of the dose curve; as a rule, active = well fitted curve in the direction sought with a large enough effect; inconclusive = small, poorly fitted or top-dose-only effect, or another doubt; inactive = no such curve, though single readings can be large; an effect the other way counts as inactive or inconclusive.

CCCSc1nc(C)c(C(C)=O)cc1C#N	BCR signal inh 18µM
NC(=O)c1ccc2c(=O)n3c(-c4cc(Cl)c(N)c(Cl)c4)csc3nc2c1	MCF10A rerep inconclusive, DT40 TDP1 no CPT 18.4µM, TDP1 cell CPT 16.4µM
COc1cccc(CNC(=O)c2cnc(N3CCCC3)nc2C)c1	none (no result: MCF10A rerep, SW480 rerep, BCR signal inh, IL-1B inflam inh)
Cc1nc2ccccc2c2ncccc12	none
Cc1cccc(C(c2sc3nc(-c4ccco4)nn3c2O)N2CCN(Cc3ccccc3)CC2)c1 (configuration not stated)	none (no result: MCF10A rerep, SW480 rerep, IL-1B inflam inh)
COC(=O)c1ccccc1NC(=S)N(Cc1ccc2c(c1)OCO2)Cc1cc2cc(C)ccc2[nH]c1=O	DT40 TDP1 no CPT inconclusive, TDP1 cell CPT 20.6µM
CCOC(=O)c1c(C)[nH]c(C(=O)CN(C)CC(=O)Nc2ccccc2Cl)c1C	MCF10A rerep inconclusive, DT40 TDP1 no CPT 20.6µM, TDP1 cell CPT inconclusive
CCC(CC)c1nnc(NC(=O)c2cccc(S(=O)(=O)N3CCc4ccccc43)c2)s1	MCF10A rerep 4.61µM, SW480 rerep inconclusive, DT40 TDP1 no CPT inconclusive, TDP1 cell CPT inconclusive
COCCNC(=O)C1(C)CCCN(C(=O)c2cccnc2SC)C1 (configuration not stated)	none (no result: MCF10A rerep, SW480 rerep, BCR signal inh)
O=S1(=O)C=C(SCc2ccc(Cl)c(Cl)c2)Nc2ccccc21	MCF10A rerep inconclusive, SW480 rerep inconclusive, DT40 TDP1 no CPT inconclusive, TDP1 cell CPT 23µM
O=C1Nc2ccccc2N=C(c2ccc3c(c2)OCO3)C1N(C(=O)c1ccc2ccccc2c1)C1CC1 (configuration not stated)	DT40 TDP1 no CPT 21µM, TDP1 cell CPT 16µM, IL-1B inflam inh inconclusive (no result: MCF10A rerep, SW480 rerep, BCR signal inh)
COC(=O)[C@@]12C[C@@H](CC(=O)N3CCCC3)C(=O)N(Cc3ccccc3)C1=CCC(C)(C)C2	DT40 TDP1 no CPT inconclusive, TDP1 cell CPT 23.1µM (no result: MCF10A rerep, SW480 rerep, BCR signal inh)
COc1ccc(Nc2cc(C)c3cc(NC(=O)COc4cccc(C)c4)ccc3n2)cc1	DT40 TDP1 no CPT 15µM, TDP1 cell CPT 16µM (no result: MCF10A rerep, SW480 rerep, BCR signal inh, IL-1B inflam inh)
COC(=O)c1cnn(-c2ccc(C(=O)Nc3cccc(C(C)=O)c3)cc2)c1N	BCR signal inh inconclusive (no result: MCF10A rerep, SW480 rerep, IL-1B inflam inh)
CN(C(=O)c1cccc(NC(=O)Cc2ccc(NC(=O)C3CCCN(C(=O)C4CCCCC4)C3)cc2)c1)C1CCC1 (configuration not stated)	MCF10A rerep inconclusive, SW480 rerep inconclusive, DT40 TDP1 no CPT inconclusive, TDP1 cell CPT inconclusive (no result: BCR signal inh)
CCOc1ccc(NC(=O)NC(CC)Cn2nnc3ccccc3c2=O)cc1 (configuration not stated)	none (no result: MCF10A rerep, SW480 rerep, BCR signal inh, IL-1B inflam inh)
CCOC(=O)C1CCN(C(=O)c2ccc3c(=O)n4nc(Nc5ccccc5OC)sc4nc3c2)CC1	DT40 TDP1 no CPT 21µM, TDP1 cell CPT 26µM, IL-1B inflam inh -52 (no result: MCF10A rerep, SW480 rerep, BCR signal inh)
Cn1cnc(S(=O)(=O)N2CCC(C(=O)N3CCN(c4ccc(Cl)cc4)CC3)CC2)c1	TDP1 cell CPT inconclusive (no result: MCF10A rerep, SW480 rerep, BCR signal inh, IL-1B inflam inh)
CCOC(=O)C(=CNc1cc(C)nn1-c1ccc(Cl)cc1)C(=O)OCC	MCF10A rerep inconclusive, DT40 TDP1 no CPT inconclusive, TDP1 cell CPT 23.1µM
Cc1nc(N(C)Cc2ccccc2)c2nnn(Cc3ccccc3)c2n1	DT40 TDP1 no CPT 18µM, TDP1 cell CPT 23µM
O=C(Cc1ccc(Cl)cc1)SCc1ccccc1	BCR signal inh inconclusive
Cc1cc(C(=O)NC(C)C2CCCO2)c(C)o1 (configuration not stated)	none
COc1cccc(OC(=O)CSc2nnc(-c3ccc4c(c3)OCO4)o2)c1	none (no result: MCF10A rerep, SW480 rerep, BCR signal inh, IL-1B inflam inh)
COc1ccc2cc(CN(Cc3cccnc3)Cc3nnnn3Cc3ccccc3)c(=O)[nH]c2c1	BCR signal inh inconclusive, DT40 TDP1 no CPT inconclusive, TDP1 cell CPT inconclusive
Cc1cc(C)nc(NC(=O)c2cccc(Br)c2)n1	DT40 TDP1 no CPT inconclusive
CSCCC(NS(=O)(=O)c1ccc(C)cc1)C(=O)N1CCCCCCC1 (configuration not stated)	DT40 TDP1 no CPT 16µM, TDP1 cell CPT inconclusive
COC(=O)c1cccc(NC(=S)Nc2ccccc2Cl)c1	none
